For 9 sequences, binding signal results are on record in article PMC7862700, “An all-to-all approach to the identification of sequence-specific readers for epigenetic DNA modifications on cytosine”.

Holding throughout (assay): DAPPL (digital affinity profiling via proximity ligation, sequencing); 10 mM Tris-HCl pH 7.5, 50 mM NaCl, 1 mM DTT, 4% glycerol, room temperature, 30 min; GST-TFs on glutathione beads, 16-mer random dsDNA library, 0.1% formaldehyde crosslink after washing; high values mean tight binding
Common to all, as to conditions: protein: recombinant; tags: N-terminal GST; dsDNA, one strand shown

The target in test [1] is T1, ERF (Homo sapiens, UniProt P50548 1-548).
T1 sequence: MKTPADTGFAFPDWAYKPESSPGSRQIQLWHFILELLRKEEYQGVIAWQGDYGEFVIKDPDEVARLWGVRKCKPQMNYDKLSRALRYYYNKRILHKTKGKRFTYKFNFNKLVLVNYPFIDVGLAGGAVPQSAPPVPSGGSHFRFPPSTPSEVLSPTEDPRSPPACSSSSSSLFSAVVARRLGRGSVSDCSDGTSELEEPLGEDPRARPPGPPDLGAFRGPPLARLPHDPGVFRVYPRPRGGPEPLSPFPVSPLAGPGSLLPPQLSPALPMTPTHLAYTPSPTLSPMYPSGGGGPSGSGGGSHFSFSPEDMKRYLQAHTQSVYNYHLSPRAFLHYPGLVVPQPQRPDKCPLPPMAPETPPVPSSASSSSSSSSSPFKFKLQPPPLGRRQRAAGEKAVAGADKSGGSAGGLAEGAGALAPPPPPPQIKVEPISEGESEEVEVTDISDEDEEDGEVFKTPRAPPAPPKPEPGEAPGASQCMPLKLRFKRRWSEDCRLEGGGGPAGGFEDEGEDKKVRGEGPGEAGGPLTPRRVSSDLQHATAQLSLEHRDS
Summed up: (§1)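 In yeast, human transcription factors were expressed with a GST fusion, then pulled down on glutathione beads and given DNA barcodes. Pooled with a tag-only sample, they were exposed to 200 nmole of a 16-mer random double-stranded DNA library (Tris/NaCl/DTT/glycerol buffer, room temperature, 30 min), washed, crosslinked with 0.1% formaldehyde, proximity-ligated using BsaI/T4 ligase for 1 h at 37 °C, PCR-amplified and read on an Illumina NextSeq500. Each hexamer's frequency of reads for a factor, divided by the matching frequency for the tag-only sample, gives the binding signal.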

In test [2] the target is T2, ETV3L (Homo sapiens, UniProt Q6ZN32 1-361).
T2 sequence: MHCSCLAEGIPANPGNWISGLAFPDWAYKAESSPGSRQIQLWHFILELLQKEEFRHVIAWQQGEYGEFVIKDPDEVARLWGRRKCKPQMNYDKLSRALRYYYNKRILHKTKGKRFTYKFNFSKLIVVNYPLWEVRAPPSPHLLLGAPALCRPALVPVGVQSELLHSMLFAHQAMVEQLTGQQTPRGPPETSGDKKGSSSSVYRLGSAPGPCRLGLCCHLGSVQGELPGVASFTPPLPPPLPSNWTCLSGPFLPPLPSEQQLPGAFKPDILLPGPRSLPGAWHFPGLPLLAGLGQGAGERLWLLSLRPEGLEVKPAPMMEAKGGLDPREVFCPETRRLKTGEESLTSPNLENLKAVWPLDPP
Summed up:
as §1

Test [3] addresses T3, ETS2 (Homo sapiens, UniProt P15036 1-469).
T3 sequence: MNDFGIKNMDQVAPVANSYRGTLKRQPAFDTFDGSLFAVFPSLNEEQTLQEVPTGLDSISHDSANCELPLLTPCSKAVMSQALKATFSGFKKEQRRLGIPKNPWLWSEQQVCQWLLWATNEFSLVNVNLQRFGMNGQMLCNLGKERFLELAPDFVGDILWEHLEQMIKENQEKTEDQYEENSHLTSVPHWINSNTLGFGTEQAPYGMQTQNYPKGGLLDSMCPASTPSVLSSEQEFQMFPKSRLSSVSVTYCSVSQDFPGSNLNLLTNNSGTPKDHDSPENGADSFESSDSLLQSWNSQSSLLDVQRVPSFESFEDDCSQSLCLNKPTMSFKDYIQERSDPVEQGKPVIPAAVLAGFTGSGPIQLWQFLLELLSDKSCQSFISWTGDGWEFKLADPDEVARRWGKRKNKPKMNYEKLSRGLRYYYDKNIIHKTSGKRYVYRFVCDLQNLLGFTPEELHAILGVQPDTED
The procedure, abridged: as §1

For test [4], the target named is T4, SPDEF (Homo sapiens, UniProt O95238 1-335).
T4 sequence: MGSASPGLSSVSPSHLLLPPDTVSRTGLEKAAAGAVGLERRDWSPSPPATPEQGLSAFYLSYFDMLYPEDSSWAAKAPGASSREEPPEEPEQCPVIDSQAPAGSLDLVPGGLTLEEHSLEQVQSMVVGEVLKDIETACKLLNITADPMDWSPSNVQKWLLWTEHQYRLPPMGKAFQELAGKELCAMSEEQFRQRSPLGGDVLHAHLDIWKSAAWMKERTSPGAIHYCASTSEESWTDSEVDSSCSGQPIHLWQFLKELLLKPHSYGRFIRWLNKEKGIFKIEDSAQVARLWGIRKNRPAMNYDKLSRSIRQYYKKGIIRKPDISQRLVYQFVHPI
Summed up: as §1

Test [5] addresses T5, ETV7 (Homo sapiens, UniProt Q9Y603 1-341).
T5 sequence: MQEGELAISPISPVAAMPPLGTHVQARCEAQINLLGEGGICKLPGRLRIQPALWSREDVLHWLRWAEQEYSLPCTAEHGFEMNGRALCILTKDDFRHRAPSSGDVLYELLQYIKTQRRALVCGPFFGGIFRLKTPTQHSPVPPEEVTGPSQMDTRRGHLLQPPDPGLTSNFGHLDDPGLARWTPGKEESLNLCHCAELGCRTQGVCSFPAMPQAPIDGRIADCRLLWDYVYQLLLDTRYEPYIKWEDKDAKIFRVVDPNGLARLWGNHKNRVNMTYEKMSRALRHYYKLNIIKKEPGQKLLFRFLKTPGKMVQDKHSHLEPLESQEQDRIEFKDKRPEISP
Summed up: as §1

Test [6] has as its target T6, ELF5 (Homo sapiens, UniProt Q9UKW6-2 1-255).
T6 sequence: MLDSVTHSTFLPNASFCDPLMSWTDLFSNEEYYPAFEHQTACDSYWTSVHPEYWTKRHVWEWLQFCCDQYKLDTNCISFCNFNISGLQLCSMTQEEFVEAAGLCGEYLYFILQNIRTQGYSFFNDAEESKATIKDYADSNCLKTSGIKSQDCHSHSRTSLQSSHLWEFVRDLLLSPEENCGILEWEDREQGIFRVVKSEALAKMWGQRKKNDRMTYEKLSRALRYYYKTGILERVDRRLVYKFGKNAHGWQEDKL
Summed up:
as §1

The target in test [7] is T7, ETV3 (Homo sapiens, UniProt P41162-2 1-143).
T7 sequence: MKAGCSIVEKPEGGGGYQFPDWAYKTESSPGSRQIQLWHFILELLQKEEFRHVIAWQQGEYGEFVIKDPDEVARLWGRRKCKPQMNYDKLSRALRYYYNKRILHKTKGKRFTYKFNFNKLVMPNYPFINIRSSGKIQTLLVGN
The procedure, abridged:
as §1

For test [8], the target named is ETV6 (Homo sapiens, UniProt P41212 1-452). The procedure, abridged:
as §1

ETV6, sequence (P41212 whole entry): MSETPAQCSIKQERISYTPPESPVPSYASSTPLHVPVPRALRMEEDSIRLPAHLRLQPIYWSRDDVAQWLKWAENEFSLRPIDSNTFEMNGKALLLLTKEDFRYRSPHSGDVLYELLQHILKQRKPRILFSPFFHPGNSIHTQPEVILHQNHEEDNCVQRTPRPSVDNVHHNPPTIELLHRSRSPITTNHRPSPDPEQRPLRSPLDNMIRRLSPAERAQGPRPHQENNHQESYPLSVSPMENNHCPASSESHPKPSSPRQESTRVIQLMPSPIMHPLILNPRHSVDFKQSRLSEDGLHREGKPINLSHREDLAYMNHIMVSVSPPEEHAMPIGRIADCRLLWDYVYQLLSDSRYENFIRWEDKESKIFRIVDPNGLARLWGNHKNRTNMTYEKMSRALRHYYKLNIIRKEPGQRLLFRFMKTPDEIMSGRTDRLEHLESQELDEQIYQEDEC

In the case of TTTGTA, the binding signal in test [1] was 1.63 fold enrichment (6-mer frequency, TF over GST control); in test [2], 1.69 fold enrichment (6-mer frequency, TF over GST control); in test [3] it was 1.52 fold enrichment (6-mer frequency, TF over GST control); in test [4], 1.6 fold enrichment (6-mer frequency, TF over GST control); in test [5], 1.53 fold enrichment (6-mer frequency, TF over GST control); in test [6] it was 1.46 fold enrichment (6-mer frequency, TF over GST control). The binding signal in test [7] was 1.63 fold enrichment (6-mer frequency, TF over GST control); in test [8], 1.54 fold enrichment (6-mer frequency, TF over GST control).
With CAAAAA, the binding signal is 1.15 fold enrichment (6-mer frequency, TF over GST control) in test [1]; 1.15 fold enrichment (6-mer frequency, TF over GST control) in test [2]; 1.12 fold enrichment (6-mer frequency, TF over GST control) in test [3]; 1.07 fold enrichment (6-mer frequency, TF over GST control) in test [4]; 1.1 fold enrichment (6-mer frequency, TF over GST control) in test [5]; 1.07 fold enrichment (6-mer frequency, TF over GST control) in test [6]. Moreover, the binding signal in test [7] is 1.12 fold enrichment (6-mer frequency, TF over GST control); in test [8], 1.12 fold enrichment (6-mer frequency, TF over GST control).
Turning to GTAAAA, the binding signal is 1.13 fold enrichment (6-mer frequency, TF over GST control) in test [1]; 1.14 fold enrichment (6-mer frequency, TF over GST control) in test [2]; 1.13 fold enrichment (6-mer frequency, TF over GST control) in test [3]; 1.09 fold enrichment (6-mer frequency, TF over GST control) in test [4]; 1.18 fold enrichment (6-mer frequency, TF over GST control) in test [5]; 1.18 fold enrichment (6-mer frequency, TF over GST control) in test [6]. The binding signal in test [7] was 1.16 fold enrichment (6-mer frequency, TF over GST control); in test [8], 1.14 fold enrichment (6-mer frequency, TF over GST control).
For the sequence TGGCAT, the binding signal in test [1] was 1.11 fold enrichment (6-mer frequency, TF over GST control); in test [2] it was 1.1 fold enrichment (6-mer frequency, TF over GST control); in test [3] it was 1.14 fold enrichment (6-mer frequency, TF over GST control); in test [4] it was 1.09 fold enrichment (6-mer frequency, TF over GST control); in test [5], 1.1 fold enrichment (6-mer frequency, TF over GST control); in test [6], 1.06 fold enrichment (6-mer frequency, TF over GST control). The binding signal in test [7] is 1.23 fold enrichment (6-mer frequency, TF over GST control); in test [8], 1.25 fold enrichment (6-mer frequency, TF over GST control).
Consider CGTTTT, for which the binding signal was 1.15 fold enrichment (6-mer frequency, TF over GST control) in test [1]; 1.29 fold enrichment (6-mer frequency, TF over GST control) in test [2]; 1.16 fold enrichment (6-mer frequency, TF over GST control) in test [3]; 1.14 fold enrichment (6-mer frequency, TF over GST control) in test [4]; 1.25 fold enrichment (6-mer frequency, TF over GST control) in test [5]; 1.14 fold enrichment (6-mer frequency, TF over GST control) in test [6]. Moreover, the binding signal in test [7] was 1.21 fold enrichment (6-mer frequency, TF over GST control); in test [8], 1.24 fold enrichment (6-mer frequency, TF over GST control).
For AAATGT, the binding signal in test [1] was 1.27 fold enrichment (6-mer frequency, TF over GST control); in test [2], 1.33 fold enrichment (6-mer frequency, TF over GST control); in test [3] it was 1.44 fold enrichment (6-mer frequency, TF over GST control); in test [4], 1.27 fold enrichment (6-mer frequency, TF over GST control); in test [5], 1.27 fold enrichment (6-mer frequency, TF over GST control); in test [6], 1.48 fold enrichment (6-mer frequency, TF over GST control). For the same sequence, the binding signal is 1.3 fold enrichment (6-mer frequency, TF over GST control) in test [7] and 1.31 fold enrichment (6-mer frequency, TF over GST control) in test [8].
With TCTAGC, the binding signal is 1.35 fold enrichment (6-mer frequency, TF over GST control) in test [1]; 1.27 fold enrichment (6-mer frequency, TF over GST control) in test [2]; 1.3 fold enrichment (6-mer frequency, TF over GST control) in test [3]; 1.22 fold enrichment (6-mer frequency, TF over GST control) in test [4]; 1.36 fold enrichment (6-mer frequency, TF over GST control) in test [5]; 1.21 fold enrichment (6-mer frequency, TF over GST control) in test [6]. For the same sequence, the binding signal in test [7] is 1.32 fold enrichment (6-mer frequency, TF over GST control); in test [8] it was 1.22 fold enrichment (6-mer frequency, TF over GST control).
Regarding GTCTCA, the binding signal in test [1] was 1.37 fold enrichment (6-mer frequency, TF over GST control); in test [2], 1.3 fold enrichment (6-mer frequency, TF over GST control); in test [3] it was 1.34 fold enrichment (6-mer frequency, TF over GST control); in test [4], 1.29 fold enrichment (6-mer frequency, TF over GST control); in test [5], 1.13 fold enrichment (6-mer frequency, TF over GST control); in test [6] it was 1.3 fold enrichment (6-mer frequency, TF over GST control). Further, the binding signal in test [7] was 1.32 fold enrichment (6-mer frequency, TF over GST control); in test [8], 1.16 fold enrichment (6-mer frequency, TF over GST control).
With TAAATT, the binding signal in test [1] was 1.3 fold enrichment (6-mer frequency, TF over GST control); in test [2] it was 1.32 fold enrichment (6-mer frequency, TF over GST control); in test [3], 1.17 fold enrichment (6-mer frequency, TF over GST control); in test [4], 1.21 fold enrichment (6-mer frequency, TF over GST control); in test [5], 1.27 fold enrichment (6-mer frequency, TF over GST control); in test [6] it was 1.19 fold enrichment (6-mer frequency, TF over GST control). Also, the binding signal in test [7] was 1.21 fold enrichment (6-mer frequency, TF over GST control); in test [8], 1.28 fold enrichment (6-mer frequency, TF over GST control).
